# Source: PubChem BioAssay (The Scripps Research Institute Molecular Screening Center)
# Only some compounds are listed: those with a hit (about 1.5% of all), similar ones and a draw of the others.
# HGIII-sPLA2 inh – human group III sPLA2 inhibitors, primary screen, biochemical, QFRET, BODIPY PC-A2 liposome substrate; QFRET BODIPY PC-A2 liposome hydrolysis, fluorescence; inhibition, % at 12.2 µM; actives 0.56% (n = 370,000); Group 3 secretory phospholipase A2 (Homo sapiens), Q9NZ20;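 active = inhibition above mean plus 3 SD of compounds lying within the high and low control bounds, cut at about 19% in these data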
# PLC-gamma1 inh – PLC-gamma1 enzyme inhibitors, primary screen, biochemical, fluorescence, purified enzyme; 1-phosphatidylinositol 4,5-bisphosphate phosphodiesterase gamma-1 (Homo sapiens), P19174; fluorogenic substrate; inhibition, % at 12.2 µM; actives 0.84% (n = 370,000); AID 720700, 2013
# PLC-beta3 inh – human PLC-beta3 inhibitors, primary screen, biochemical, fluorescence; Purified PLC-beta3, fluorogenic substrate; inhibition, % at 12.2 µM; actives 0.18% (n = 370,000); in the data active = inhibition above about 11%
# Target sequence (Q01970 whole entry, looked up): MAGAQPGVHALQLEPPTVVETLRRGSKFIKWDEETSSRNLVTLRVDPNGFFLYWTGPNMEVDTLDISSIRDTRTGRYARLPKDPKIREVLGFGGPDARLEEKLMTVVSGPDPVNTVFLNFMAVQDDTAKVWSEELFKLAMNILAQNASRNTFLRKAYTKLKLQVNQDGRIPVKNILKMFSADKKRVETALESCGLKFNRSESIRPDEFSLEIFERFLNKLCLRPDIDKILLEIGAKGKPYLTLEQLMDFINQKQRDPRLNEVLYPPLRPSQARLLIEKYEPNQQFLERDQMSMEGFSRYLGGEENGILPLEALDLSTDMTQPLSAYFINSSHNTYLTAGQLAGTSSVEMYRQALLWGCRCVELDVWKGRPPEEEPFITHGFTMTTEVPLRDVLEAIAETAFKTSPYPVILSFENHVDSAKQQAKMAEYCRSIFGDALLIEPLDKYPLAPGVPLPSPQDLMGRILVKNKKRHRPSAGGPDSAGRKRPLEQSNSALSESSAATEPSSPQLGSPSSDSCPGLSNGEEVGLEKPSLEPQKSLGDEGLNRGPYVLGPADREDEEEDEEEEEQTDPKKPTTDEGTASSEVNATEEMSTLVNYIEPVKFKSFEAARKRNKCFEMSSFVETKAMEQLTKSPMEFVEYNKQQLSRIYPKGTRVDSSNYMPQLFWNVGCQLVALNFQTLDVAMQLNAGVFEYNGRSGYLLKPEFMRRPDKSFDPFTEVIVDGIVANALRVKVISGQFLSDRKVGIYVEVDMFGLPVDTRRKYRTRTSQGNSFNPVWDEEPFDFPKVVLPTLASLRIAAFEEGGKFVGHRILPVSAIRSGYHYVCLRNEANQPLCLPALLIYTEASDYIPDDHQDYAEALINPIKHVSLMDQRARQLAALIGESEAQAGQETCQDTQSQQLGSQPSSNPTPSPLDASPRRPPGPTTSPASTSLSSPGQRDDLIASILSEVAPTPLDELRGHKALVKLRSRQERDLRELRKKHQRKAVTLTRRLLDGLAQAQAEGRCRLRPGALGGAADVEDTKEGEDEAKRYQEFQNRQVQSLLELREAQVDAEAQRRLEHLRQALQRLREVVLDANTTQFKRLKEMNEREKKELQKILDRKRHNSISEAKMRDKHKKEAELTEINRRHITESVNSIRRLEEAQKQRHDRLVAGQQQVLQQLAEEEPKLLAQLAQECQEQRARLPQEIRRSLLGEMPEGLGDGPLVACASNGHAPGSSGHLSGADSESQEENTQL
# DAGLB inh – DAGLB lipase inhibitors, primary screen, biochemical, fluorescence, HTS; HEK293T DAGLB membrane lysate, EnzChek fluorogenic substrate; inhibition, % at 5.17 µM; actives 0.059% (n = 340,000); AID 504411, 2011; in the data active = inhibition above about 34%
# PLCg1 ctr – PLC-gamma1 enzyme inhibitors, counter-screen for PLC-beta3 inhibitor project, biochemical, fluorescence; shares compounds with PLC-gamma1 inh; purified PLC-gamma1, fluorogenic substrate; inhibition, % at 12.3 µM; actives 3.1% (n = 3,300); AID 743258, 2014
# PLCb3 confirm – PLC-beta3 inhibitor confirmation, biochemical, fluorescence, purified enzyme; shares compounds with PLC-gamma1 inh; fluorogenic substrate fluorescence; inhibition, % at 12.3 µM; actives 1% (n = 3,300); in the data active = inhibition above about 11%
# Hits are given with their value; . = inactive; / = no result shown. Rule as the data show it, unless noted: active = inhibition above about 9.5%; inactive = the rest.
SMILES,HGIII-sPLA2 inh,PLC-gamma1 inh,PLC-beta3 inh,DAGLB inh,PLCg1 ctr,PLCb3 confirm
CC(/C=C/C(=O)c1ccc(C)cc1)=C\c1ccccc1,.,10,.,.,.,.
O=C(Nc1ncccn1)C1CCCCC1,.,10.7,.,.,.,.
O=C(NC1CCCCCC1)C1CCN(S(=O)(=O)c2cnc[nH]2)CC1,.,.,.,.,/,/
COC(=O)[C@]12C[C@H](CC(=O)NCC34CC5CC(CC(C5)C3)C4)C(=O)N(Cc3ccco3)C1=C[C@H](COCc1ccccc1)O[C@@H]2C,.,.,.,/,/,/
CCn1c(CNc2ccc(F)cc2)nnc1SCC(=O)Nc1ccccc1OC,.,11,.,.,.,.
Cc1nn(CC(=O)N2CCCC2)c(=O)c2nn(-c3ccccc3)c(C)c12,.,.,11.8,.,.,.
CCCCOC(=O)CSc1nc2c(c(=O)[nH]c(=O)n2C)n1C/C=C(\C)Cl,.,13.1,.,.,.,.
CC(COc1ccc(S(C)(=O)=O)cc1)CN1CCC(C(O)(c2ccccc2)c2ccccc2)CC1 (stereo not drawn),.,.,.,/,/,/
Cc1ccc(OC(C)C(=O)N(Cc2cccs2)C2CCS(=O)(=O)C2)cc1C (stereo not drawn),.,9.8,.,.,.,.
COc1ccc(CS(=O)(=O)c2ncn[nH]2)cc1,.,37,.,.,20,.
COc1ccc(-c2nnc(SC(C)C(=O)Nc3nccs3)n2-c2ccccc2)cc1OC (stereo not drawn),.,.,.,.,/,/
CCC[C@H]1[C@@H](OC(=O)NCc2ccccc2)CC[C@@]23CCCN2C(=O)CCC[C@@H]13,.,.,.,/,/,/
Cc1nn(Cc2ccccc2)c(C)c1/C=N/NC(=O)CNc1cccc(C(F)(F)F)c1,.,9.6,.,.,.,.
CC(C)(C)C(=O)NC(=S)Nc1ccc(Cl)c(C(=O)O)c1,.,.,.,.,/,/
O=C(O)c1ccc(NC2=C/C(=N/S(=O)(=O)c3cccs3)c3ccccc3C2=O)cc1,.,.,.,.,/,/
O=C(CSc1nnnn1-c1ccccc1)Nc1ccc(Cl)cn1,.,.,.,.,/,/
O=C(Cc1ccc(NC(=O)C2CCCN(C(=O)C3CCCCC3)C2)cc1)Nc1ccc(C(=O)N2CCOCC2)cc1 (stereo not drawn),.,10.3,.,.,.,.
O=C(Nc1nnc([C@H]2C[C@H](O)[C@@H](CO)O2)s1)NC(c1ccccc1)c1ccccc1,.,12,.,/,.,.
Cc1cccc(-n2ccnc2SCC(=O)O)c1C,.,.,.,.,/,/
O=C1C[C@@H](O)[C@H](O)c2cccc(O)c21,.,.,.,/,/,/
C=CC[C@@H](CC(=O)N(CCO)Cc1ccccc1)C(=O)NC[C@H](OC(=O)[C@@H](CC=C)Cc1ccc(F)cc1)c1ccccc1,.,10,.,.,.,.
Cc1ccc(/C(N)=N/OC(=O)c2ccc(Cl)cc2Cl)cc1,.,.,13,.,.,.
C[C@H]1[C@@H](N(C)C)CC[C@@]23CCCN2C(=O)CCC[C@@H]13,.,.,.,/,/,/
C(=C\c1ccccc1)/CSc1nnc(Cc2cccs2)n1-c1ccccc1,.,.,.,/,/,/
Cc1cc(Nc2ccc(F)c(Cl)c2)n2nc(C)nc2n1,.,.,.,.,/,/
SMILES,HGIII-sPLA2 inh,PLC-gamma1 inh,PLC-beta3 inh,DAGLB inh,PLCg1 ctr,PLCb3 confirm
COc1cc(C=C2C(=O)C=CC2=O)ccc1O,.,30.4,15.6,/,.,.
O=C(C[C@H]1CC[C@H]2[C@@H](COC[C@@H](O)CN2C(=O)c2cnccn2)O1)NCc1ccc(Oc2ccccc2)cc1,.,.,11,/,.,.
CCC(C)(C)C(=O)N1CCc2cc(S(=O)(=O)N(C)Cc3ccco3)ccc21,.,.,.,/,/,/
O=[N+]([O-])c1ccccc1CCc1ccccc1[N+](=O)[O-],.,.,.,.,/,/
Cc1n[nH]c(C)c1NC(=O)CN1CCN(S(=O)(=O)c2ccc(C(F)(F)F)cc2)CC1,.,10.1,.,.,.,.
CN(Cc1ccccc1)C(=O)Cn1nnc(-c2ccccc2)c1COc1ccc2ccccc2c1,.,11.2,.,/,.,.
CC1CCCCN1C(=O)Cn1nnc(-c2cccnc2)n1 (stereo not drawn),.,.,.,.,/,/
COc1ccc(NC(=O)Cn2nnc(C(=O)NCc3ccc(C)cc3)c2N)cc1Cl,.,13,.,.,.,.
OC(c1ccccc1)(c1ccccc1)C1CCN(CCCNc2cccc(Br)c2)CC1,.,.,.,/,/,/
O=C(CSc1nnnn1-c1ccccc1)Nc1ccc(Cl)cc1,.,14.3,.,.,.,.
Cc1cc(NC(=O)c2ccccc2)ncc1NC(=O)c1cccs1,.,.,16,.,.,.
COc1cc2[nH]c(=O)n(C3CCCCC3)c(=O)c2cc1OC,.,13,14,.,.,.
S=C(Nc1cccc(Br)c1)OC1CCC12CCC(c1ccccc1)CC2 (stereo not drawn),.,.,.,/,/,/
CCOc1cc(CNc2ccc(N3CCOCC3)cc2)cc(Br)c1OCC,.,.,.,.,/,/
NC(CCc1ccccc1)c1csc(NC(=O)Nc2ccccc2Oc2ccccc2)n1 (stereo not drawn),.,16.5,.,/,.,.
CSc1ccc(-c2cnc(N3CCC(C(N)=O)CC3)s2)cc1,.,.,.,/,/,/
COC(=O)[C@@H]1CCCN1C(=O)[C@@H](NC(=O)OC(C)(C)C)C(C)C,.,.,14,.,.,.
CCOC(=O)c1[nH]c(C)c(C(=O)Nc2ccc(F)cc2)c1C,.,.,.,.,/,/
COc1cccc(NC(=O)C(Sc2nnc(Nc3ccccc3C)s2)c2ccccc2)c1 (stereo not drawn),.,10.0,.,.,.,.
Cc1ccc2c(c1)N(CCC(=O)NC1CC1)C(=O)C(C)O2 (stereo not drawn),.,.,11.5,.,.,.
CC(O)[C@H]1CNCCN1CC1(c2ccccc2)CC1 (stereo partly drawn),.,.,.,.,/,/
Cc1csc2nc(O)c(C(=O)NCCCN3CCCC3=O)c(=O)n12,.,9.7,.,.,.,.
Cc1ccc(-n2nnnc2SCC(=O)Nc2sc(C)c(C)c2C#N)cc1C,.,.,.,.,/,/
Cc1ccc(C)c(N(Cc2ccccc2F)S(C)(=O)=O)c1,.,10.4,.,.,.,.
O=C(COC(=O)c1ccc(S(=O)(=O)NCc2ccco2)cc1)Nc1ccccc1OC(F)F,.,.,12,.,.,.
C=CCn1c(COc2ccccc2)nnc1SCC(=O)Nc1ccc(Oc2ccccc2)cc1,.,.,.,/,/,/
O=C(OC12CCCN(C1)/C(=C/c1ccc(Cl)cc1)C2)C1CCCCC1 (stereo not drawn),.,.,.,/,/,/
